Test [1] is described as follows: optical density shifts of acrAB sulA E. coli – strain DRC41, OD650, 48 h, E. coli filamentation inducer project, primary screen (AID 1152).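 Further: E. coli MC1000 strain DRC41 lacking acrAB efflux pump and sulA.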 The conditions noted are these: higher = more signal, called active from +8 up or from −8 down.
Test [2] can be described thus: probe aLefty1 binding on compound microarray – biochemical, small-molecule microarray, 635/667 nm fluorescence, primary screen (AID 1153).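 Further: score merges spot fluorescence with signal-to-noise ratio from the scanned slide images.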 Conditions: higher = more signal.
Test [3] can be described thus: plasmodial surface anion channel blockers, osmotic lysis – cell-based, P. falciparum Indochina, OD700, 1 h, primary screen (AID 1154). The conditions noted are these: P. falciparum Indochina infected RBC osmotic lysis, higher = more signal, called active from +8 up or from −8 down.
Test [4] in a line: plasmodial surface anion channel blockers, osmotic lysis – cell-based, P. falciparum Indochina, OD700, 2 h, primary screen (AID 1155).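 Further: lysis reports solute entry through the parasite surface anion channel PSAC.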 The conditions noted are these: P. falciparum Indochina infected erythrocytes, higher = more signal, called active from +8 up or from −8 down.
Test [5] is described as follows: changes in parasitized red cell lysis, either direction – P. falciparum Indochina, OD700, 3 h, PSAC antagonist project, primary screen (AID 1156). The conditions noted are these: P. falciparum-infected erythrocytes, osmotic lysis, higher = more signal, called active from +8 up or from −8 down.
Test [6] can be described thus: plasmodial surface anion channel blockers, osmotic lysis – cell-based, P. falciparum Indochina, OD700, 18 h, primary screen (AID 1157). The conditions noted are these: P. falciparum Indochina infected erythrocytes, osmotic lysis OD700, 18 h; higher = more signal, called active from +8 up or from −8 down.
The nature of test [7]: S6 kinase pathway phospho-S6 level changes – cell-based, A549, cytoblot, luminescence, serum-stimulated, primary screen (AID 1158).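 Further: serum-stimulated A549 lung adenocarcinoma cells; signal is phosphorylated S6 detected by cytoblot immunostaining with HRP secondary.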 The conditions noted are these: 5 h, higher = more signal.
For test [8], the target named is NADPH oxidase 2 (Homo sapiens) (UniProt P04839). Briefly: compounds shifting NOX2 Amplex Red fluorescence – cell-based, HEK293-NOX2, PMA-stimulated, NOX inhibitor project, primary screen (AID 1159). Further: test concentration not given here. Conditions: 45 min, higher = more signal, called active from +8 up or from −8 down.
For test [9], the target named is NADPH oxidase 4 (Homo sapiens) (UniProt Q9NPH5). Briefly: compounds shifting NOX4 Amplex Red fluorescence – cell-based, HEK293-NOX4, tetracycline-induced, NOX inhibitor project, primary screen (AID 1160). The conditions noted are these: HEK293-NOX4, Amplex Red H2O2 fluorescence, 45 min; higher = more signal, called active from +8 up or from −8 down.
Test [10] deals with NADPH oxidase 5 (Homo sapiens) (UniProt Q96PH1). In words: compounds shifting NOX5 Amplex Red fluorescence – cell-based, HEK293-NOX5, NOX inhibitor project, primary screen (AID 1161). Conditions: HEK293-NOX5, ionomycin, 45 min, higher = more signal.

Active and inactive are the calls of the source.

NADPH oxidase 4 (Homo sapiens), sequence (Q9NPH5 whole entry, looked up): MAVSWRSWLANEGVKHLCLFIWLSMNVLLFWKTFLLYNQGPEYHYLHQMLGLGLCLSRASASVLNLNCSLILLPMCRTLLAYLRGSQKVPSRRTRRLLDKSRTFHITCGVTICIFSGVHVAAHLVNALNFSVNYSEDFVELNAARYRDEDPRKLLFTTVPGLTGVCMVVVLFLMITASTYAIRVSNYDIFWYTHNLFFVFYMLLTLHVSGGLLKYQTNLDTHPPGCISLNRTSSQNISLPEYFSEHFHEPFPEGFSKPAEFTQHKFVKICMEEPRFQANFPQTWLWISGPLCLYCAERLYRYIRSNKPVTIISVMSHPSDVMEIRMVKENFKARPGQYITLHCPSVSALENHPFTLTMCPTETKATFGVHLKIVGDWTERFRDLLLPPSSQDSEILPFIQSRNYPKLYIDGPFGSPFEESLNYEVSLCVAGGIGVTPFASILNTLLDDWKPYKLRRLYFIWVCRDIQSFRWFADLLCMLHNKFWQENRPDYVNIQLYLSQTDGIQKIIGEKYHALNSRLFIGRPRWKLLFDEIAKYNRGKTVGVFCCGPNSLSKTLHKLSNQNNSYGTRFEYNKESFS
NADPH oxidase 2 (Homo sapiens), sequence (P04839 whole entry, looked up): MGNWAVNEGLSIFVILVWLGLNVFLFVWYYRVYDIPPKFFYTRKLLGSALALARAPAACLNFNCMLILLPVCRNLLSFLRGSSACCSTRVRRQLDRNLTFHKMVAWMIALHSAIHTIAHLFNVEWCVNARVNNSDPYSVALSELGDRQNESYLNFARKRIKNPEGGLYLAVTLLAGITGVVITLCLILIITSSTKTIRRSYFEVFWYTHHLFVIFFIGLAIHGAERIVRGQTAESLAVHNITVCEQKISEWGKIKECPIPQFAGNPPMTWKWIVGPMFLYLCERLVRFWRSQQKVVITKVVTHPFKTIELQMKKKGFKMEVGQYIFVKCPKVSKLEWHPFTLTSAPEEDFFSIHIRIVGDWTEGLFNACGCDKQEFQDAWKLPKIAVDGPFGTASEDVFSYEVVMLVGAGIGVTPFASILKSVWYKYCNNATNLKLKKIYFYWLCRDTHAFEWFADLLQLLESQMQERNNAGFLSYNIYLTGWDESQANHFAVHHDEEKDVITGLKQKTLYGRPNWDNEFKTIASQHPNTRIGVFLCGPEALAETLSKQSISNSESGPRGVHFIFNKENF
NADPH oxidase 5 (Homo sapiens), sequence (Q96PH1 whole entry, looked up): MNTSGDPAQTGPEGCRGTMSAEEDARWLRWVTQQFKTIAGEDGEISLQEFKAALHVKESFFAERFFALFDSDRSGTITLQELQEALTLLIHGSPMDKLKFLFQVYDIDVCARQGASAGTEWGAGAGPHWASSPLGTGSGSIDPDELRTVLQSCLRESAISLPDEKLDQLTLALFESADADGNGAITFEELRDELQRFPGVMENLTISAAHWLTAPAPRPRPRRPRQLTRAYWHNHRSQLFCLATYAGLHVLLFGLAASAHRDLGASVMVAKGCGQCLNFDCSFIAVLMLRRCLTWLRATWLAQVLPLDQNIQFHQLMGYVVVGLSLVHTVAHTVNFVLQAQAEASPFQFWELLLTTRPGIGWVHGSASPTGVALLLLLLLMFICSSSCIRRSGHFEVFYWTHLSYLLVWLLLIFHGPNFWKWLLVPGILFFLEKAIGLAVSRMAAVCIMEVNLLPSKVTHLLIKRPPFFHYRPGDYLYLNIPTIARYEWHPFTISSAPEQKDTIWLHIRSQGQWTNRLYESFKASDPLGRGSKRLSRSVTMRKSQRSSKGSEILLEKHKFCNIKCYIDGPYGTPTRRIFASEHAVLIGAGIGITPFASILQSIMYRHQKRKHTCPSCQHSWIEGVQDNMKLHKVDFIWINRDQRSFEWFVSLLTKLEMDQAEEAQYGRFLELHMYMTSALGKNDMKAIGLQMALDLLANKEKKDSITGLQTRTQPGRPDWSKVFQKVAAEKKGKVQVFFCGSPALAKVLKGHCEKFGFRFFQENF

For `COc1cc2c(cc1O)C(c1ccc(CN3CCCC3)cc1)N(C)CC2` (stereo not given), the z-score in [1] is 0.309 (inactive); in [3], 0.0334 (inactive); in [4] it was -0.0719 (inactive); in test [5] it was 0.247 (inactive); in [6], 0.0339 (inactive); in test [7], -0.364. In addition, the z-score in test [8] is -1.63 (inactive); in test [9] it was -1.46 (inactive); in test [10], -1.22. The same molecule had a composite z-score in [2] of -0.446.
With `CN1C=C(C(=O)OCCS(C)(=O)=O)C(C(=O)OCCS(C)(=O)=O)=CC(c2ccc(CO)cc2)=CC1c1cccs1` (stereo not given), the z-score in [1] was 0.248 (inactive); in test [3] it was 9.6 (active); in test [4] it was 1.64 (inactive); in [5], 0.298 (inactive); in [6], 0.969 (inactive); in test [7], 0.0225. The z-score is -0.937 (inactive) in [8], -0.558 (inactive) in test [9] and -1.98 in test [10]. The molecule also gave a composite z-score in test [2] of 0.391.
`COCCCNC(=O)[C@@]1(Sc2ccc(C)cc2)CC(=O)N(C(C)C)[C@@H]1c1ccc(CO)cc1I`: the z-score in test [1] is -0.158 (inactive); in [3] it was 6.72 (inactive); in test [4], -0.602 (inactive); in test [5] it was 0.349 (inactive); in [6] it was -1.49 (inactive); in [7], 1.61. Further, the z-score in test [8] was 1.77 (inactive); in [9], -1.47 (inactive); in test [10], -0.854. In addition, in [2], the composite z-score was 0.0445.
On to `O=C1N(CCS(=O)(=O)c2ccccc2)Cc2ccccc2[C@@H]2OC(c3ccc(OCCCO)cc3)=N[C@]12CCS(=O)(=O)c1ccccc1`, for which the z-score in test [1] is -0.769 (inactive); in [3], 26 (active); in test [4], 18.8 (active); in test [5], 3.14 (inactive); in [6] it was 2.44 (inactive); in [7], -0.355. Moreover, the z-score in [8] was 1.5 (inactive); in test [9] it was 2.01 (inactive); in [10] it was 1.96. The same molecule registered a composite z-score in test [2] of 0.568.
With `COc1ccc([Si](C)(C)[C@H]2[C@H](CC(=O)N3CCC[C@H]3CO)O[C@@]3(C(=O)N(Cc4ccc(N5CCC5=O)cc4)c4ccccc43)[C@@H]2C)cc1`, the z-score in [1] was -0.691 (inactive); in test [3], 10 (active); in test [4], 1.8 (inactive); in [5], 0.171 (inactive); in test [6], 0.746 (inactive); in test [7], 0.783. Also, the z-score in [8] is 1.93 (inactive); in test [9] it was 1.63 (inactive); in test [10], 4.56. In test [2], the composite z-score was found to be 0.213.
As for `O=C(O)[C@@H]1C[C@@H]2C(=O)N3CCC[C@H]3C(=O)N2[C@@H]1c1cccc(OCCO)c1`, the z-score in test [1] is 0.807 (inactive); in test [3] it was 2.94 (inactive); in test [4] it was 0.591 (inactive); in test [5], -1.77 (inactive); in test [6] it was 0.35 (inactive); in [7] it was 0.132. Besides, the z-score was 1.29 (inactive) in test [8], 0.355 (inactive) in [9] and 1.59 in test [10]. The composite z-score in [2] was 2.57.
Turning to `COCCCNC(=O)[C@@]1(c2ccc([N+](=O)[O-])cc2)CC(=O)N(CC23CC4CC(CC(C4)C2)C3)[C@@H]1c1ccc(CO)cc1I`, the z-score in [1] was -0.355 (inactive); in test [3], 24 (active); in [4], 8.65 (active); in test [5], 2.5 (inactive); in [6], 2.31 (inactive); in test [7] it was -0.0623. For the same molecule, the z-score is 2.08 (inactive) in [8], -1.02 (inactive) in test [9] and -0.233 in test [10]. The composite z-score in test [2] stood at 0.082.
Consider `COc1ccc([Si](C)(C)[C@H]2[C@H](CCO)O[C@@]3(C(=O)N(Cc4ccc(N5C(=O)c6ccccc6Oc6ccccc65)cc4)c4ccccc43)[C@@H]2C)cc1`, for which the z-score is 0.157 (inactive) in test [1]; 4.29 (inactive) in test [3]; 2.83 (inactive) in [4]; -1.44 (inactive) in test [5]; 1.38 (inactive) in test [6]; 0.211 in test [7]. Moreover, the results for the z-score in test [8], in [9] and in test [10] were -0.681 (inactive), 2.36 (inactive) and 1.9, respectively. This molecule yielded a composite z-score in test [2] of 0.0211.
Regarding `C=CCC(OC(C)=O)[C@@H]1[C@@H](N(Cc2ccc(-c3cccc(C(F)(F)F)c3)o2)C(=O)Cc2ccc(OC)cc2)c2cc(OCCCO)ccc2N1C(=O)Cc1ccc2ccccc2c1` (stereo not given in full), the z-score in test [1] is -0.597 (inactive); in test [3], 0.572 (inactive); in [4], 0.214 (inactive); in test [5], 1.83 (inactive); in [6], 0.165 (inactive); in test [7], 0.258. The z-score is -1.6 (inactive) in test [8], -1.4 (inactive) in test [9] and -1.11 in [10]. In addition, the composite z-score in test [2] worked out at 0.0026.
As to `C=CCNC(=O)[C@@H]1[C@H]2C(=O)O[C@H](c3ccccc3)[C@H](c3ccccc3)N2[C@H](c2ccc(O)cc2)[C@@]12C(=O)N(C(=O)OCCOC)c1ccc(C#CCCO)cc12`, the z-score in test [1] is -0.181 (inactive); in [3], 2.22 (inactive); in test [4] it was 0.517 (inactive); in test [5] it was 0.0855 (inactive); in [6], 0.121 (inactive); in [7], 0.0918. Moreover, the z-score was 0.982 (inactive) in test [8], 0.194 (inactive) in [9] and 1.06 in test [10]. In [2], this molecule displayed a composite z-score of 0.0911.
For `C=CCC(OC(C)=O)[C@@H]1[C@@H](N(Cc2cc3ccccc3o2)C(=O)c2ccc(-c3ccccc3)cc2)c2cc(OCCCO)ccc2N1C(=O)Cc1ccc(OC)cc1` (stereo not given in full), the z-score is -1.14 (inactive) in [1]; 0.702 (inactive) in test [3]; 0.701 (inactive) in [4]; 0.365 (inactive) in test [5]; 0.703 (inactive) in [6]; 0.3 in test [7]. Also, the z-score in test [8] is -0.0713 (inactive); in test [9], -0.918 (inactive); in [10], 1.09. For the same molecule, the composite z-score in test [2] was -0.0547.
For the molecule `C=C(COC)/C(=C/C[C@H](OC(C)=O)c1cccc(OCCO)c1)c1cnc2ccccc2c1`, the z-score in test [1] is -0.339 (inactive); in test [3] it was 15.2 (active); in test [4] it was 2.65 (inactive); in test [5] it was 1.41 (inactive); in test [6], 0.872 (inactive); in test [7], -0.512. The z-score in test [8] was 0.373 (inactive); in test [9], 0.228 (inactive); in test [10] it was -0.167. Besides, in [2], the composite z-score worked out at 0.0999.

The values are drawn from PubChem BioAssay.
